About 79,000 compounds went through this panel and 15% of them were active in at least one assay; those are over-represented in the sample as a whole. Active and inactive are the calls of the source. Rule as the data show it: active = growth inhibition above about 70%; inactive = the rest.
Key:
[1] = NCI Yeast Anticancer Drug Screen. Data for the rad50 strain (AID 155);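 also: 0% = growth of vehicle-only cultures of the same strain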; conditions: S. cerevisiae rad50 strain growth inhibition; at 50.0 µM; hits give high values
Method in brief: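 DNA repair mutant yeast, compound exposure, growth read-out; inhibition is taken relative to vehicle.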

[2] = NCI Yeast Anticancer Drug Screen. Data for the mec2-1 strain (AID 157); conditions: S. cerevisiae mec2-1 strain, at 50.0 µM, hits give high values
Method in brief: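 Readout is yeast growth inhibition, normalised to vehicle-treated controls, in the mec2-1 strain exposed to compound.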

[3] = NCI Yeast Anticancer Drug Screen. Data for the sgs1 mgt1 strain (AID 161);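 also: 0% = growth of cultures given vehicle only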; conditions: S. cerevisiae sgs1 mgt1 strain, at 50.0 µM, hits give high values
Method in brief: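 Yeast cells carrying a defined DNA-repair defect were exposed to test compounds. Growth inhibition was measured relative to vehicle-treated controls.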

[4] = NCI Yeast Anticancer Drug Screen. Data for the cln2 rad14 strain (AID 165);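 also: 0% = growth equal to vehicle treated cultures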; conditions: S. cerevisiae cln2 rad14 strain, at 50.0 µM, hits give high values
Method in brief: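 Relative to vehicle controls, growth inhibition of compound-treated cln2 rad14 yeast was recorded.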

[5] = NCI Yeast Anticancer Drug Screen. Data for the bub3 strain (AID 167); conditions: S. cerevisiae bub3 mutant strain, at 50.0 µM, hits give high values
Method in brief: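 In this screen, a yeast mutant lacking normal mitotic checkpoint function is challenged with compound. Relative growth versus vehicle gives the inhibition value.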

[6] = NCI Yeast Anticancer Drug Screen. Data for the mlh1 rad18 strain (AID 175); conditions: S. cerevisiae mlh1 rad18 strain growth inhibition; at 50.0 µM; hits give high values
Method in brief: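 Test agents were incubated with a yeast strain of defined genotype (DNA damage repair defect). Inhibition of growth was derived by comparison with vehicle-exposed cultures.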

Measured: growth inhibition

O=C(Nc1ccc(Cl)cc1)NS(=O)(=O)c1coc2ccccc2c1=O
inactive: [1] 9.65% | [2] 7.3% | [3] -5.75% | [4] 18.6% | [5] 11.6% | [6] 23.1%

O=C1OC(Cl)C=C1c1ccccc1 (configuration not stated)
inactive: [1] 5.2% | [2] -7.35% | [3] -4.35% | [4] -36.5% | [5] -23.5% | [6] 0.65%

Clc1ccc(C2NC(c3ccccc3)c3c(ccc4ccccc34)O2)cc1Cl (configuration not stated)
active: [1] 86.2% | [2] 92.6% | [3] 92.2% | [4] 88.2% | [5] 90.5% | [6] 92.1%

CC1=CC(C(O)C(C)C)C(C)(Cc2ccc(C)cn2)NC1c1ccccc1 (configuration not stated)
inactive: [1] 50.6% | [2] -6.3% | [3] 5.45% | [4] 15.2% | [5] -2.05% | [6] 0.5%

Cc1nnc(-n2nc(-c3ccc(Cl)cc3)cc2N)[nH]c1=O
inactive: [1] 54% | [2] 12.1% | [3] 22.4% | [4] 12.8% | [5] 23.4% | [6] 34%

CC1CCC2(CC1)OC(C)C(C)O2 (configuration not stated)
inactive: [1] 20.1% | [2] -2.4% | [3] 4.9% | [4] -34.6% | [5] 28.8% | [6] 10.7%

N#CC(C#N)=C1C=Cc2ccccc2O1
inactive: [1] 27.9% | [2] -1.35% | [3] 0.9% | [4] 5.15% | [5] -1.4% | [6] 43.9%

[O-][n+]1onc2c1/C(=N/O)CCC2
inactive: [1] -17.2% | [2] 4.6% | [3] -14.3% | [4] -2.3% | [5] -4.1% | [6] 11.7%

NC(=S)NNC(=O)c1ccncc1
inactive: [1] 13.3% | [2] -3.1% | [3] 1.8% | [4] 10.4% | [5] 3.75% | [6] 7.05%

c1csc(C2=NCCC2)c1
inactive: [1] 0.35% | [2] -6.65% | [3] 6.35% | [4] 36.5% | [5] 31.6% | [6] 3.3%

CC(=O)N1CCc2[nH]c3ccccc3c2CC1
inactive: [1] 10.9% | [2] -7.05% | [3] -4.55% | [4] 21.8% | [5] -3.1% | [6] 16.2%

COc1ccc(C2=C/C(=C/c3ccc(N(CCC#N)CCC#N)cc3)C(=O)O2)cc1
inactive: [1] -75.2% | [2] -6.2% | [3] -16.4% | [4] -18.2% | [5] -3.05% | [6] -22.8%

C/C=C(\C)C(=O)OC1CC(OC(=O)/C(C)=C/C)C2(C)C3C(=O)C=C(C)C2C3C1(C)C (configuration not stated)
inactive: [1] 18.8% | [2] 5.85% | [3] 34.6% | [4] 25.6% | [5] 3.05% | [6] 6.8%

O=c1c(=[n+]2ccc(=C([O-])c3ccccc3)cc2)/c(=N/S(=O)(=O)c2ccccc2)c(=O)c2ccccc12
inactive: [1] 19.2% | [2] 33.1% | [3] 39.8% | [4] 7% | [5] 12.8% | [6] 26.4%

CCOc1c(C(=O)O)cnc2ccccc12
inactive: [1] -6.2% | [2] 19.5% | [3] -6.2% | [4] -38.9% | [5] -19.6% | [6] -0.75%

O=C(O)c1ccc2c(c1)S(=O)(=O)c1ccccc1C2=O
inactive: [1] 14.1% | [2] 17.5% | [3] -3.8% | [4] 9.6% | [5] 23.9% | [6] 17.1%

N#C/C(N)=C(\C#N)NC=NCCO
inactive: [1] 5.35% | [2] 7.75% | [3] 13.2% | [4] 18% | [5] 10.6% | [6] -37.8%

CNC(=O)Nc1ccc(C(=O)OCC(C)C)cc1
inactive: [1] 6.4% | [2] 8.7% | [3] 12.9% | [4] -34.1% | [5] -22.1% | [6] 7.45%

CCCCC1CCCCC1=O (configuration not stated)
inactive: [1] 16.4% | [2] -15.2% | [3] 3.1% | [4] 12.5% | [5] -0.45% | [6] 5.1%

COC(=O)CCCCCCCCC(=O)OC
inactive: [1] 8.9% | [2] 33.8% | [3] 8.8% | [4] 8.95% | [5] 25.8% | [6] 7.15%

COc1nc(NCCO)nc(OC)n1
inactive: [1] 3.35% | [2] -2.5% | [3] -16.5% | [4] -29.6% | [5] 4.65% | [6] -4.85%

CN(C)C1CS(=O)(=O)OC2=C1COCC2 (configuration not stated)
inactive: [1] -16.4% | [2] 9.8% | [3] -0.7% | [4] -3.8% | [5] 15.8% | [6] 2.55%

CC(C)(C)[Si](C)(C)OC1CCOC1(O)c1ccccn1 (configuration not stated)
inactive: [1] 5.75% | [2] 0.65% | [3] 29.6% | [4] 37.1% | [5] 35.8% | [6] -8.2%

C1CCN(/N=N/c2nn[nH]n2)CC1
inactive: [1] -2.3% | [2] 6.55% | [3] -2.8% | [4] -23% | [5] 3.9% | [6] -0.7%

Cc1cccc2c(=O)[nH]c(=O)[nH]c12
inactive: [1] -14.2% | [2] -12.2% | [3] -2.15% | [4] -58.8% | [5] -4.4% | [6] -20.1%

CNC(=O)OCc1nc(SC)n(Cc2ccccc2)c1COC(=O)NC
inactive: [1] 15.3% | [2] 5.9% | [3] 11.2% | [4] -1.1% | [5] -1.55% | [6] 18.5%

CCOC(=O)CCC(C(=O)OCC)C(C)C(=O)OCC (configuration not stated)
inactive: [1] -25.4% | [2] -19.1% | [3] -25.8% | [4] -11.7% | [5] 4.1% | [6] -15.2%

NC(=S)N/N=C/c1ccc(OC(F)(F)F)cn1
inactive: [1] 27.1% | [2] 28.1% | [3] 46.5% | [4] 10.3% | [5] 59.5% | [6] 40.6%

c1ccc(CC2CCCC(Cc3ccccc3)N2)cc1 (configuration not stated)
inactive: [1] -1.25% | [2] -16.4% | [3] -5.55% | [4] -49.3% | [5] 16.1% | [6] 5.1%

Cc1ccc(N(C(=O)Nc2ccc(F)c(Cl)c2)C2=NCC(C)S2)cc1 (configuration not stated)
inactive: [1] -57.5% | [2] -14.4% | [3] -45% | [4] -13.7% | [5] -5.05% | [6] -51.4%

CCOC(=O)NC(=O)c1cn(C2OC(COC(=O)CCCCCCCCC(=O)OCC3OC(n4cc(C(=O)NC(=O)OCC)c(=O)[nH]c4=O)C4OC(C)(C)OC34)C3OC(C)(C)OC32)c(=O)[nH]c1=O (configuration not stated)
inactive: [1] -42.9% | [2] -39.5% | [3] -27.9% | [4] 10.9% | [5] -16.1% | [6] -24.9%

COC(=O)c1ccc(C(=O)OC)c(N)c1
inactive: [1] 0.95% | [2] 5.4% | [3] -1.85% | [4] -33% | [5] 3.95% | [6] 0.5%

C=C1C(=O)[C@@]23CC[C@@H]4[C@@]5(C)CCC[C@@]4(OC5=O)C2(C)CC[C@]1(OC)C3 (some centres not stated)
active: [1] 87.2% | [2] 92.5% | [3] 88.3% | [4] 88.5% | [5] 88.4% | [6] 90.7%

Cc1cccc(C2=C/C(=C(\SS/C(C(=O)c3ccc(OCC(=O)O)c(Cl)c3Cl)=C3\C=C(c4cccc(C)c4)SS3)C(=O)c3ccc(OCC(=O)O)c(Cl)c3Cl)SS2)c1
inactive: [1] -6.65% | [2] -22.8% | [3] -0.6% | [4] 1.95% | [5] -5.15% | [6] -10.7%

C[N+](C)(C)c1ccc(C(=O)[O-])cc1
inactive: [1] 3.55% | [2] 18.8% | [3] -0.4% | [4] 0.55% | [5] 16% | [6] 8.1%

O=C(CCn1[nH]c(=O)c(Cl)c(Cl)c1=O)NNC(=O)C[n+]1ccccc1
inactive: [1] -4.2% | [2] -8.9% | [3] -28.3% | [4] 34.2% | [5] -7.05% | [6] -25.1%

CCCCCCCCCCCCCCCc1cc(OC)ccc1S(=O)(=O)O
inactive: [1] 22.6% | [2] 5.8% | [3] 15.9% | [4] 30.9% | [5] 3.1% | [6] 15.6%

Source: PubChem BioAssay (NCI)
